The values that follow come from PubChem BioAssay AID2018 (Sanford-Burnham Center for Chemical Genomics, 2009).

Usually inhibition stands for the change of the read-out against control, counted positive when it falls.

The structures appear in SMILES notation. Screen size: about 1,200 compounds; about 600 (50%) were called active. No stated cut-off is given here; in the data, active means inhibition above about 42%; inactive means the rest. The set was probably picked from earlier hits. This is one part of the list. Potency and affinity values are given separately.

For this assay, the target named is SUMO-conjugating enzyme UBC9 (Homo sapiens) (UniProt P63279). Put plainly: SUMOylation inhibitor hit validation, confirmation, SUMOylation inhibitor project, biochemical, AlphaScreen (AID 2018). The note with it: AlphaScreen in vitro SUMOylation assay; at 35 µM; hits give high values. Background: In Alpha technology, singlet oxygen from a donor bead excites a nearby acceptor bead.
Sequence of SUMO-conjugating enzyme UBC9 (Homo sapiens) (P63279 whole entry, looked up): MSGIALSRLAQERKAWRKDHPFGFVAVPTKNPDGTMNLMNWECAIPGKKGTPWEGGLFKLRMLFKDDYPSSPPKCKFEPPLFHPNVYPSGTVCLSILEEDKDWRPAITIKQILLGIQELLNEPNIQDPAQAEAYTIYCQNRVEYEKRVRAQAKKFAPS
With `COc1ccc(NC(=S)Nc2ccc3nccnc3c2)cc1`, the inhibition was 8.4% (inactive). Take `Cc1cc(/C=N/n2c(COc3ccccc3C)nc3ccccc3c2=O)c(O)c([N+](=O)[O-])c1`: the inhibition is 102% (active). For `Cc1ccc(C(=O)NC(C)c2nc3ccccc3n2CC(=O)Nc2c(C)cc(C)cc2C)cc1` (stereo not given), the inhibition was 5.3% (inactive). On to `C=CCOc1c(Cl)cc(CNc2ccc3[nH]c(=O)[nH]c3c2)cc1OC`, for which the inhibition was 41.5% (inactive). For the compound `Cc1ccc(NC(=O)Nc2ccno2)cc1`, the inhibition is -5.1% (inactive). As to `CC(=O)Oc1ccc2c(C)c(CC(C)O)c(=O)oc2c1` (stereo not given), the inhibition was -6.6% (inactive). `Brc1ccc(C2Nc3cccc4cccc(c34)N2)o1`: the inhibition was 69.5% (active). With `Cc1nn2cc(-c3ccccc3)nc2[nH]c1=O`, the inhibition was 9.6% (inactive). Turning to `CN(C)CCNS(=O)(=O)c1ccc2c3c(cccc13)C(=O)N2`, the inhibition is 15.4% (inactive). Take `COCCCNC(=O)c1c(N)n(-c2ccccc2)c2nc3ccccc3nc12`: the inhibition was -25.1% (inactive). Turning to `Cc1ccc(S(=O)(=O)c2c(N)n(/N=C/c3ccco3)c3nc4ccccc4nc23)cc1C`, the inhibition was 26.1% (inactive).

For `O=C(NCc1ccccc1)Nc1cccn(Cc2ccc(Cl)cc2)c1=O`, the inhibition is -10.4% (inactive). For the compound `O=[N+]([O-])c1c(NCCCO)cc(Sc2ccc(Cl)cc2)c2nonc12`, the inhibition was 42.6% (active). As for `CC(=O)c1ccc(N2CCN(C(=O)c3cccs3)C(C)C2)c(F)c1` (stereo not given), the figure is 14.2% (inactive). For the compound `COC(=O)c1c(C)oc(C)c1S(=O)(=O)NC(C)(C)C`, the inhibition is 15% (inactive). Then `Cc1sc2nc3ccc(NCc4ccco4)nn3c(=O)c2c1C`, with 0.9% (inactive); and `Cc1cc(-c2csc(NC(=O)c3ccc(=O)[nH]c3)n2)c(C)n1Cc1ccccc1`, with 29.1% (inactive); and `CN(C)/C=N/c1nc2nccc(-c3ccc(F)cc3)n2n1`, with 1.6% (inactive). As for `N#C/C(=C/c1ccc(-c2ccccc2)o1)c1nc(-c2cccs2)cs1`, the figure is -4.5% (inactive); as for `CN(C)/C=N/c1nc2nccc(-c3cccc(Cl)c3)n2n1`, -11.7% (inactive); as for `Cc1[nH][nH]c(=O)c1C(c1ccc(-c2cccc(Cl)c2)o1)c1c(C)[nH][nH]c1=O`, 101% (active). Then `Cc1ccc(-c2[nH]ncc2/C=N/n2c(C)nc3ccccc3c2=O)cc1`, with 66.8% (active).

Consider `Cc1cccc(S(=O)(=O)C(C#N)c2nc3ccccc3nc2N2CC(C)OC(C)C2)c1` (stereo not given), for which the inhibition was 3.9% (inactive).

As for `N#Cc1c(N)n(-c2cccc(C(=O)O)c2)c2nc3ccccc3nc12`, the inhibition is 43% (active). Consider `CC(=O)Nc1ccc2nc3ccccc3nc2c1`, for which the inhibition was 15.1% (inactive). As to `CCOC(=O)C(CCCCOc1ccc([N+](=O)[O-])cc1)C(=O)OCC`, the inhibition was -21.9% (inactive). Take `Cc1cccn2cc(-c3ccc(S(=O)(=O)N4CCOCC4)cc3)nc12`: the inhibition was -6.1% (inactive).

For the compound `Cc1ccc(-c2cc(-c3ccccc3O)nc(N/N=C/c3cccnc3)n2)cc1`, the inhibition is 23% (inactive).

For `O=c1oc(-c2cccs2)nc2sc3c(c12)CCC3`, the inhibition was -2.8% (inactive). `Cc1ccc(Nc2nc(=O)c3cc([N+](=O)[O-])ccc3s2)cc1`: the inhibition is 24.2% (inactive). For `O=C(Cc1cccc2ccccc12)NN1C(=O)/C(=C\c2cccnc2)SC1=S`, the inhibition is 29.3% (inactive). As for `C[n+]1cccc2c(Br)ccc([O-])c21`, the figure is 102% (active); as for `Fc1ccc(-c2ccnc3nc(N4CCOCC4)nn23)cc1`, -6.1% (inactive). `CC(=O)OCCNc1cc(SCc2ccco2)c2nonc2c1[N+](=O)[O-]`: the inhibition is 87.5% (active). As for `O=C(O)c1ccc(N2N=C(c3ccccc3)CC2c2ccccc2)cc1` (stereo not given), the figure is -14.9% (inactive). Consider `O=C(NCc1ccccc1)Nc1cccn(Cc2ccccc2Cl)c1=O`, for which the inhibition was 20.8% (inactive). In the case of `COc1ccccc1CCn1c(N)c(C#N)c2nc3ccccc3nc21`, the inhibition was 22.4% (inactive). Take `Cc1ccc(S(=O)(=O)N2CCCCC2)cc1NC(=O)COC(=O)c1c(F)cccc1F`: the inhibition is -6.2% (inactive). Then `NNC(=O)c1oc2nc(-c3ccco3)cc(-c3ccco3)c2c1N`, with 56.6% (active); and `Cc1ccc(C(=O)Nc2ccccc2C(=O)N2CCN(c3ccccc3)CC2)cc1`, with -27.1% (inactive); and `Cc1ccc(-n2c(SCC(=O)Nc3ccc4c5c(cccc35)CC4)nc(O)cc2=O)cc1`, with 30.4% (inactive). As for `COCCCn1c(C(=O)N2CCOCC2)cc2c(=O)n3ccccc3nc21`, the figure is 2.8% (inactive); as for `O=C1S/C(=C\C=C\c2ccco2)C(=O)N1c1ccc(O)cc1`, 40.4% (inactive). As to `Cc1ccc(-n2cccn2)c([C@@H]2C[C@H]3CN(C)C(=O)[C@]34CCCN24)c1`, the inhibition was 8.1% (inactive). Then `Cc1ccc(NC2=CC(=O)CC(c3ccco3)C2)c(N)c1` (stereo not given), with 20.2% (inactive); and `O=C(O)/C=C/c1cn(-c2ccccc2)nc1-c1cc2ccccc2o1`, with 10.4% (inactive).

Take `CC(=O)OCCCNc1cc(SCc2ccco2)c2nonc2c1[N+](=O)[O-]`: the inhibition was 40.6% (inactive). Turning to `Cc1n[nH]c(=S)n(NC(=O)/C=C/C(=O)Nn2c(=S)[nH]nc(C)c2=O)c1=O`, the inhibition was 101% (active). Then `COc1ccc(C(=O)CSc2nnc(-c3ccco3)c(-c3ccco3)n2)cc1`, with 43% (active); and `Cc1oc2c(c(C)cc3oc(=O)c(CC(=O)N[C@@H](C)C(=O)O)c(C)c32)c1C`, with -7% (inactive). Then `Cc1ccccc1-c1nc2cc(N)ccc2o1`, with 21.4% (inactive); and `Cc1ccc(S(=O)(=O)C(C#N)c2nc3ccccc3nc2N2CCCC2)cc1` (stereo not given), with 44.2% (active). As for `COCCNC(=O)c1c(N)n(CCCn2ccnc2)c2nc3ccccc3nc12`, the figure is 5.2% (inactive); as for `O=C(Cc1cc(=O)[nH][nH]1)N/N=C/c1cccc2ccccc12`, 47.2% (active). Take `CCOCCCN1CN(Cc2ccco2)CNC1=S`: the inhibition is 4.1% (inactive).

With `COc1ccc(CNC(=O)c2c(C)oc3c2C(=O)c2ccccc2C3=O)cc1`, the inhibition is 49.7% (active).

Turning to `Cc1ccc(S(=O)(=O)C(C#N)c2nc3ccccc3nc2N2CC(C)OC(C)C2)cc1C` (stereo not given), the inhibition was 22.8% (inactive). Turning to `CN(C)C=Nc1ccc2nc3c(cc2c1)[nH]c1ccccc13`, the inhibition is 20.5% (inactive). Take `Oc1ccc(NC(=S)Nc2ccc(O)cc2)cc1`: the inhibition is 19.5% (inactive). `S=C(Nc1ccc(Cl)cc1)Nc1cccc2cnccc12`: the inhibition is 42.2% (active).

Consider `COc1ccccc1NC(=O)CSc1ccc2nnc(-c3ccccn3)n2n1`, for which the inhibition is 14.2% (inactive). On to `Cc1[nH][nH]c(=O)c1C(c1ccc(-c2ccc(F)cc2)o1)c1c(C)[nH][nH]c1=O`, for which the inhibition is 59.6% (active). As for `COn1c(C)c(C)c2c3nonc3ccc21`, the inhibition is 19.1% (inactive). Regarding `CC(=O)c1cccc(NC(=S)Nc2cccc3ccccc23)c1`, the inhibition was -7.4% (inactive). Consider `Cc1cc[n+](-c2[nH]c(=O)sc2/C=N/N=C(\[O-])c2ccncc2)cc1`, for which the inhibition is -9.7% (inactive). Take `Nc1cccc2cnccc12`: the inhibition was 45.1% (active). With `O=C(c1cccc2cccc(O)c12)N1CCCCC1`, the inhibition was 14.8% (inactive). As for `Oc1cccc(C=Nc2cccc3ccccc23)c1O`, the inhibition was 59% (active). On to `COCCCNC(=O)c1cccn2c(=O)c3cc4ccccc4cc3nc12`, for which the inhibition is 16.5% (inactive). Turning to `O=C(NC1(O)C(=O)c2ccccc2C1=O)c1c(Cl)cccc1Cl`, the inhibition was 101% (active).

On to `Cn1c2ccc(Cl)cc2c2nc3ccccc3nc21`, for which the inhibition is 4.7% (inactive). Then `CC(C)c1ccc(S(=O)(=O)/N=C2/C=CC(=O)c3ccccc32)cc1`, with 102% (active). As for `C=CCn1c(N)c(C(=O)OC(C)(C)C)c2nc3ccccc3nc21`, the figure is 5.9% (inactive); as for `COc1cc(/C=C2/C(=O)N(c3ccccc3)N=C2C)ccc1OS(=O)(=O)c1ccccc1`, 91.3% (active); as for `Cc1ccc(S(=O)(=O)NNC(=O)Nc2cccc3ccccc23)cc1`, 9.6% (inactive). Consider `CCN(CC)CCNS(=O)(=O)c1ccc2c3c(cccc13)C(=O)N2`, for which the inhibition is -8.8% (inactive). `COc1ccccc1Oc1c(C)oc2cc(OC(=O)c3ccco3)ccc2c1=O`: the inhibition is 18.7% (inactive). As to `O=C(N/N=C/c1ccc(O)cc1O)C(=O)N/N=C/c1ccc(O)cc1O`, the inhibition was 101% (active). Take `c1cc(Nc2ncnc3sc4c(c23)CCC4)ccn1`: the inhibition is 12.9% (inactive). Then `Cc1cc2c(NC(=O)Nc3ccc(F)cc3)cccc2nn1`, with 10.5% (inactive); and `CC(=O)Nc1cccc(NC(=S)Nc2cccc3ccccc23)c1`, with 28.9% (inactive).

Turning to `O=C(Nc1cccc(N=Cc2cc(Br)cc(Br)c2O)c1)c1ccco1`, the inhibition is 24.9% (inactive). With `COc1cc(/C=C2/C(=O)N(c3ccc([N+](=O)[O-])cc3)N=C2N2CCOCC2)ccc1O`, the inhibition was 68.6% (active). `CCc1ccc(S(=O)(=O)Nc2ccc(O)c3ccccc23)cc1`: the inhibition was 38.3% (inactive). For the compound `COc1ccc(C2=NN(C(=O)c3cccs3)C(c3ccccc3O)C2)cc1` (stereo not given), the inhibition is 27.7% (inactive). Regarding `C/C(=C\C(=O)c1ccccc1)Nc1ccc(O)cc1`, the inhibition was 18.7% (inactive).

On to `COc1ccc2c(c1)Cc1sc(NC(C)=O)nc1-2`, for which the inhibition is 41.3% (inactive). Consider `N#CC1=C(SCC(=O)NC23CC4CC(CC(C4)C2)C3)NC(=O)C(C#N)C12CCCCC2` (stereo not given), for which the inhibition is -21.2% (inactive). For `COc1cc([N+](=O)[O-])cc(/C=N/NC(=O)C(C)Nc2cccc3ccccc23)c1O` (stereo not given), the inhibition was -212% (inactive).

In the case of `Cc1ccc(-c2nc3cc(N)ccc3o2)cc1`, the inhibition was 11.5% (inactive).

Take `COC1=C(Nc2ccc(O)cc2)C(=O)c2ccccc2C1=O`: the inhibition was 74.4% (active). For `CCCCCCCC1(C)NC(=O)N(CC(=O)Nc2cc(C)on2)C1=O` (stereo not given), the inhibition was 2.5% (inactive). Consider `COc1ccc(CC2=C(O)c3ccccc3C(=O)C2=O)cc1`, for which the inhibition is 19.6% (inactive). Then `O=c1[nH]c(N2CCN(c3ccccc3)CC2)nc2c1CCC2`, with 8.8% (inactive).

On to `Cc1ccc(NC(=O)C2CCN(C(=O)c3ccco3)CC2)cc1`, for which the inhibition is 0.4% (inactive).

Regarding `Nc1ccc2nc(-c3ccccc3)sc2c1`, the inhibition was -1.4% (inactive). In the case of `C=CCc1cccc(/C=N/NC(=O)CNc2cccc3ccccc23)c1O`, the inhibition is 25.1% (inactive). Then `OC(COc1ccccc1)CSc1ncn[nH]1` (stereo not given), with 2.4% (inactive); and `CC1=NN(c2ccc(F)cc2)C(=O)C1C(c1cccc(O)c1)c1c(C)[nH]n(-c2ccc(F)cc2)c1=O` (stereo not given), with 89.4% (active); and `Cc1cc2c(NC(=O)Nc3ccccc3)cccc2nn1`, with 26.1% (inactive).
